Screening results: PubChem, National Center for Advancing Translational Sciences (NCATS)
A selection: hits, their analogues and other compounds. The true share with any hit is near 10%.
HEK cytotox: kills HEK 293 cells; HEK 293 viability, ATP luminescence (CellTiter-Glo), 48-72 h; Potency, µM (top dose mostly 115 µM), for inactives: top-dose activity change, negative = cytotoxicity, usual class: inhibitors; 94,000 compounds, 6.6% hits; AID 1345083; note: % is set by controls: 0 for no effect and ±100 for the full control effect; nearly all actives have a fitted effect of over 60% in size
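Viability of HEK 293 cells, plated at 250 cells/well, was judged by cellular ATP after compound treatment for 48 or 72 hr. Luminescence was imaged 10 min after CellTiter-Glo addition at room temperature.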
hNpr1 antagonist: blocks ANP-stimulated signaling of human Npr1 receptor; Potency, µM (top dose mostly 46.3 µM), without a hit: at the highest dose activity change, negative = inhibition, most hits filed as inhibitors; AID 1347048; 76,000 compounds, 1.6% hits; HEK293 hNpr1 GloSensor cGMP, ANP-stimulated luminescence; calls by dose curve; note: % is set by controls: 0 for no effect and ±100 for the full control effect; nearly all actives have a fitted effect of over 60% in size
Target sequence (P16066 whole entry, looked up): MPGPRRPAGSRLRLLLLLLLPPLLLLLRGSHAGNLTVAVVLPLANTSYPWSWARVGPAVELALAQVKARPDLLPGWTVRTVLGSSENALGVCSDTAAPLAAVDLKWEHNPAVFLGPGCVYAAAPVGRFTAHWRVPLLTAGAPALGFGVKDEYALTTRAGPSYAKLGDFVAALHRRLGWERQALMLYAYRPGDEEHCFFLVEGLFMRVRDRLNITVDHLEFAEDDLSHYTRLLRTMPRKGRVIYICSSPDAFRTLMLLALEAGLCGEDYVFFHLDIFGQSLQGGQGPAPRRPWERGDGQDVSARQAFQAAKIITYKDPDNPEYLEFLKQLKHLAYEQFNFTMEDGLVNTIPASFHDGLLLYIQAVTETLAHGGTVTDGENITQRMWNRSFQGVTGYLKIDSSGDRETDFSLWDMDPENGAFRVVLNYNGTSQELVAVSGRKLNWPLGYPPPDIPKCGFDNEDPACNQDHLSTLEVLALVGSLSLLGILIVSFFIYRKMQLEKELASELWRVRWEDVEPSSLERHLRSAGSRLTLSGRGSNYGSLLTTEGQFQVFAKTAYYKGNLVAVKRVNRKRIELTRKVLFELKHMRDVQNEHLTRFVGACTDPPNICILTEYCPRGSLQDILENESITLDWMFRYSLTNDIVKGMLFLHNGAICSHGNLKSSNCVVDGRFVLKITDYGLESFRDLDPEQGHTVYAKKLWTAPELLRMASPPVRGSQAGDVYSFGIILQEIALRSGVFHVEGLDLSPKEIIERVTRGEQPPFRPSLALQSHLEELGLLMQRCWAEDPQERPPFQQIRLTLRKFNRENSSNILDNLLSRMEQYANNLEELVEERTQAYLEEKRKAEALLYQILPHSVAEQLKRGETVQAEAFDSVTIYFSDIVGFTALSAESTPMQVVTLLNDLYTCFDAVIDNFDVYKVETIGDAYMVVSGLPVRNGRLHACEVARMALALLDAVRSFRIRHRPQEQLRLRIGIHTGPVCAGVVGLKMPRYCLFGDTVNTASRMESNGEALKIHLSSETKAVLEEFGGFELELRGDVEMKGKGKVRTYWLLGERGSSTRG
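Compound pre-incubated 30 min at room temperature on GloSensor-loaded HEK293 cells stably carrying hNpr1 and the pGS-40F cGMP biosensor. Stimulation uses hNppA at 0.1 nM final; luminescence is taken at baseline and 20 min post-agonist.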
3T3 cytotox: NIH 3T3 cell cytotoxicity; NIH 3T3 viability, CellTiter-Glo ATP luminescence, 48-72 h; Potency, µM (titrated, usually from 96.7 µM), without a hit: at the top dose activity change, negative = cytotoxicity, most hits filed as inhibitors; 94,000 compounds, 4.3% hits; AID 1345082; note: % is set by controls: 0 for no effect and ±100 for the full control effect; nearly all actives have a fitted effect of over 55% in size
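Mouse fibroblast NIH 3T3 cells, 400 per well, received compound via pintool and were incubated for 48 or 72 hr prior to CellTiter-Glo ATP luminescence measurement.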
FLuc inh-1: Photinus pyralis luciferase inhibition. P08659. Potency, µM (highest dose often 115 µM), actives largely listed as inhibitors. AID 1347043. 76,000 compounds, 2.5% hits. purified P. pyralis luciferase, luminescence, biochemical; note: % is set by controls: 0 for no effect and ±100 for the full control effect; nearly all actives have a fitted effect of over 65% in size
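Luminescence read by CCD imaging after purified firefly luciferase (10nM final) was added to substrate buffer holding 10uM D-luciferin and 10uM ATP, pH 7.5, pre-dosed with compound.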
GPT2 inh: GPT2 alanine aminotransferase inhibition; Recombinant GPT2, coupled pyruvate oxidase/HRP Amplex Red fluorescence; Potency, µM (highest dose often 57.7 µM), for inactives: at the top dose activity change, negative = inhibition, hits mostly inhibitors; 100,000 compounds, 0.25% hits; AID 1671188; note: % is set by controls: 0 for no effect and ±100 for the full control effect; nearly all actives have a fitted effect of over 60% in size
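Inhibition is scored from Amplex Red fluorescence generated when pyruvate oxidase and HRP act on pyruvate released by GPT2. Reactions contain 10ng/uL enzyme, 250uM a-KG and 2mM L-alanine and run 30 min at room temperature.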
FLuc SDR no ATP: binders stabilizing firefly luciferase, without ATP; shares compounds with FLuc inh-1; Purified FLuc-C-HiBiT, Nano-Glo HiBiT luminescence, no ATP; Potency, µM (doses to about 32.7 µM), inactives show at the highest dose activation (signal gain), usual class: activators; 1,300 compounds, 7.8% hits; AID 1963318; note: nearly all actives have a fitted effect of over 55% in size
FLuc SDR ATP: stabilizes firefly luciferase with ATP present; 1,300 compounds, 8.7% hits; purified FLuc-C-HiBiT + ATP, HiBiT complementation luminescence; shares compounds with FLuc inh-1; Potency, µM (titrated, usually from 32.7 µM), for the others: at the top dose activation (gain of signal), actives largely listed as activators; AID 1963319;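 note: signal reports ligand binding via conformational change of the enzyme rather than luciferase catalysis; % of control where 0% means no effect; nearly all actives have a fitted effect of over 55% in size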
FLuc inh-2: inhibitors of firefly luciferase enzymatic activity | purified FLuc-C-HiBiT enzyme, luciferin luminescence | shares compounds with FLuc inh-1 | AID 1963320 | 1,300 compounds, 42% hits | Potency, µM (top dose mostly 32.7 µM), for the others: at the top dose activity change, negative = inhibition, actives largely listed as inhibitors; note: % is set by controls: 0 for no effect and ±100 for the full control effect; nearly all actives have a fitted effect of over 70% in size
* hit, by the source's call; i = inactive; ? = inconclusive; . = not tested or not shown; [ ] = another dose, or the depositor's remark. Unless noted, calls come from the whole dose curve; as a rule, active = well fitted curve in the direction sought with a large enough effect; inconclusive = small, poorly fitted or top-dose-only effect, or another doubt; inactive = no such curve, though single readings can be large; an effect the other way counts as inactive or inconclusive. Potency is the fitted concentration of half-maximal effect.

SMILES	HEK cytotox	hNpr1 antagonist	3T3 cytotox	FLuc inh-1	GPT2 inh	FLuc SDR no ATP	FLuc SDR ATP	FLuc inh-2
Cc1ccc(CSc2nc3cccnc3n2Cc2ccc(C(=O)NCc3ccco3)cc2)cc1	.	.	.	.	.	3.9µM*	?	0.62µM*
Cc1ccc(NC(=O)CC2CCCN(c3cnn(C)c(=O)c3)C2)cc1 (centres undefined)	-8%	8%	-6%	i	i	.	.	.
COc1cc(OC)cc(C(=O)Nc2ccc(-c3nc4ccccc4s3)c(C)c2)c1	.	.	.	.	.	13%	10%	1%
COc1ccc(C(=O)N2CCCN(c3cc(-c4ccc(OC)cc4)[nH]n3)CC2)cc1	?	-21%	-27%	i	-21%	.	.	.
Oc1c(Br)cc(Br)cc1-c1nc2ccccc2s1	.	.	.	.	.	10%	8%	?
COc1ccc(-c2noc(-c3ccc(N4CCN(C)CC4)c([N+](=O)[O-])c3)n2)cc1	.	.	.	.	.	21%	13%	?
COc1ccc(C(=O)Nc2ccc3c(c2)CN(Cc2ccc(OC)cc2OC)C(=O)CO3)cc1	?	-2%	?	?	0%	.	.	.
CS(=O)(=O)N1CCOC[C@H](Oc2ccc(C(F)(F)F)cc2)C1	?	-18%[70.6 µM]	-17%[138 µM]	i	-4%[88.5 µM]	.	.	.
COc1ccc(OC)c(NC(=O)c2ccc3c(c2)N(S(=O)(=O)c2ccccc2)CC3)c1	?	-7%	?	?	?	.	.	.
CNC(=O)C1CCCCN1Cc1ccc(-c2ccsc2)cc1 (centres undefined)	?	.	?	.	-1%[88.5 µM]	.	.	.
Cn1ncc2c(C(=O)NCc3ccc(Cl)cc3)cc(-c3ccc(C(F)(F)F)cc3)nc21	?	.	-22%	.	.	.	.	.
COc1ccc(C(=O)N2C[C@@H](Oc3ccccc3)C[C@H]2C(=O)N2CCOCC2)c(OC)n1	3%	1%	i	i	i	.	.	.
COc1ccc(C(=O)N[C@H]2CO[C@H]3[C@@H]2OC[C@@H]3n2cc(CC3CCCCC3)nn2)cc1	?	-26%[70.6 µM]	?	i	i	.	.	.
O=C(O)[C@@H]1CN(Cc2ccccc2)C[C@@H]1C(=O)N1CCc2ccccc21	i	1%	-1%	i	?	13%	9%	1%
COCCN1CCC2(C1)CN(C)c1ccc(C(=O)Nc3ccccc3)cc12 (centres undefined)	79µM*	6.3µM*	?	0.63µM*	4%[88.5 µM]	4µM*	?	1.1µM*
Cc1ccc(CNC(=O)Nc2cccc(-c3ccc(N4CCOCC4)nn3)c2)cc1	?	-25%	?	1.3µM*	i	?	?	2.8µM*
COc1ccc(CCC(=O)NC2CCc3nnc(C)n3CC2)cc1OC (centres undefined)	3%	1%	-1%	i	0%	.	.	.
Cc1ccc(C2Cn3nnc(C(=O)N4CCC(C(=O)Nc5ccc(F)cc5)CC4)c3CO2)cc1 (centres undefined)	-19%	-13%	-8%	11µM*	-2%	14%	?	?
CC(C)NC(=O)C[C@@H]1O[C@H](CNC(=O)c2cccc(F)c2)[C@@H](O)[C@H]1O	i	2%[70.6 µM]	1%[174 µM]	i	-4%[88.5 µM]	.	.	.
Cc1nnc2ccc(N3CCC(NC(=O)Cc4ccc(F)cc4)C3)nn12 (centres undefined)	i	.	-20%	.	.	.	.	.
Cc1cc(C)cc(-n2ncc3c2CCCC3NC(=O)CCn2nnnc2C)c1 (centres undefined)	5%	6%	-1%	i	-24%	.	.	.
CN(Cc1ccco1)C(=O)c1cccc2c1CCN2C(=O)Nc1ccccc1	?	10µM*	?	1.3µM*	2%	?	0.28µM*	0.2µM*
O=C(NC[C@H]1OC[C@@H](NC2CCCC2)[C@@H]1O)c1ccncc1	-5%[172 µM]	0%[70.6 µM]	5%[138 µM]	i	0%[88.5 µM]	.	.	.
O=C(O)c1ccccc1-c1noc(-c2ccccc2F)n1	.	.	.	.	.	27%	?	?
Cc1cc(-c2nc3cc(F)ccc3s2)ccc1NC(=O)[C@@H](N)CCCCN	.	.	.	.	-21%	30%	?	2.5µM*
SMILES	HEK cytotox	hNpr1 antagonist	3T3 cytotox	FLuc inh-1	GPT2 inh	FLuc SDR no ATP	FLuc SDR ATP	FLuc inh-2
COc1cccc(CNC(=O)Nc2cccc(-c3ccc(N4CCOCC4)nn3)c2)c1	?	?	?	1.1µM*	?	?	?	2.8µM*
COCCN1CCOc2nc(-c3cc(F)cc(OC)c3)ncc2C1=O	-27%[172 µM]	?	28µM*	1.6µM*	-9%[88.5 µM]	?	?	11µM*
Clc1cccc(-c2nc3ccccc3s2)c1	.	.	.	.	.	19%	16%	8.8µM*
Cn1nccc1C(=O)N1CCC(c2noc(C3CC3)n2)C1 (centres undefined)	-1%	2%	-1%	i	4%	.	.	.
Fc1ccc(-c2cn3cc(Cc4ccccc4)sc3n2)cc1	.	.	.	.	.	?	?	0.28µM*
COc1cc(=O)n2c(c1C(=O)Nc1cc(F)cc(F)c1)CCCC2	5%	2%	i	i	1%	.	.	.
COc1ccc(-c2noc(-c3cccn3CC(=O)Nc3ccc4c(c3)CCC4)n2)cc1F	-22%	-5%	-15%	i	i	.	.	.
Cc1ccc(C2=NC(c3ccccc3)=Nc3ccc(Cl)cc3N2)cc1	.	.	.	.	.	13%	10%	-9%
CCc1nn2c(-c3ccco3)ccnc2c1-c1ccc(F)cc1	.	.	.	.	.	15%	10%	?
Cc1ccccc1-c1noc(-c2ccc(NC(C)c3cnn(C)c3)nc2)n1 (centres undefined)	32µM*	7.9µM*	45µM*	0.32µM*	-9%	?	?	0.99µM*
CN(Cc1cnn(C)c1)C(=O)c1csc2nc(-c3ccc(C(F)(F)F)cc3)cn12	?	?	?	4.5µM*	i	?	?	4.4µM*
CCN1CCN(C(=O)c2nc3sccn3c2-c2cccc(C#N)c2)CC1	-6%	.	-21%	.	i	.	.	.
O=[S+]([O-])(NC1CCN(c2ccnc3ccnn23)CC1)c1cccs1	-22%	.	-17%	.	3%	.	.	.
CN(C)C[C@@H]1CN(S(C)(=O)=O)C[C@H]1NC(=O)CCc1c[nH]c2ccccc12	-5%	0%	2%	i	i	.	.	.
COCC(=O)NCCNC(=O)c1cccc(-c2cc(F)ccc2OC)c1	1%	.	-20%	.	i	.	.	.
COc1ccc2cc(C3CN(C(=O)c4cccc(CO)n4)CCO3)ccc2c1 (centres undefined)	?	?	-32%	3.5µM*	i	23%	?	?
